CYP2C9 inh: blockers of cytochrome P450 2C9 activity – biochemical, luminescence, ADME assay, primary screen; inhibition, % at 5 µM; CYP2C9 Supersomes, luciferin-H conversion; AID 777, 2007; P11712; actives 20% (n = 96,000);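 active means blocking of liver enzyme CYP2C9 beyond about 50% at 5 µM, limit read from the data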
Target sequence (P11712 whole entry, looked up): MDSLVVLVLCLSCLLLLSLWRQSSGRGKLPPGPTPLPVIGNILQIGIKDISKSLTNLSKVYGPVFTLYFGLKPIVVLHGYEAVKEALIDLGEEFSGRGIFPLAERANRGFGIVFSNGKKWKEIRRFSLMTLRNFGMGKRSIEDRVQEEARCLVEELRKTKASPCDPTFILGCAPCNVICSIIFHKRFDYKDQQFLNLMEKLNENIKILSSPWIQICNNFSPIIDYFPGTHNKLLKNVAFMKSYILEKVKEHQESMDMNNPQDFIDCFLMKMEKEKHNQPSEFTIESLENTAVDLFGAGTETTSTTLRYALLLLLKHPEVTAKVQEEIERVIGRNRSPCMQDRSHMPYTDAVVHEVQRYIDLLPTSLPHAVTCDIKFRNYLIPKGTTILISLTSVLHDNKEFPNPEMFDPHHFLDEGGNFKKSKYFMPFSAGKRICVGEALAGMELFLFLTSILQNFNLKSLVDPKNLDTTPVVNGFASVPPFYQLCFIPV
PTK2B oligo ant: antagonists of Pyk2 self-association, primary screen, Q293 cells, FERM NanoBiT luminescence, HTS; z-score (the deposit names both 25 µM and 10 µM); Protein-tyrosine kinase 2-beta (Homo sapiens), Q14289; stronger effect = lower value; AID 1347419, 2020; actives 0.83% (n = 99,000);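 active means Z-score of -3 or lower, scaled per plate to the spread of control and sample wells; inactive means z-score above -3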;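 further: negative z-score means lost luminescence so less FERM oligomerization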
CYP2C9 activ: human CYP2C9 activators, primary screen, biochemical, luminescence. Cytochrome P450 2C9 (Homo sapiens), P11712. recombinant CYP2C9, luciferin-H conversion; stronger effect = higher value; factor 1 = untreated enzyme, 0 = blocked. activation factor at 5 µM. actives 1.4% (n = 96,000). AID 1024, 2008;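 active means activation factor of 2 or more for CYP2C9 at a 5 µM dose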
CYP2C19 inh: blockers of cytochrome P450 2C19 activity – biochemical, luminescence, ADME assay, primary screen; inhibition, % at 5 µM; CYP2C19 Supersomes, luciferin-H EGE luminescence, 30 min; actives 21% (n = 96,000);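 active means CYP2C19 inhibition above a set limit at 5 µM in the primary screen, cut at about 50% in these data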
CYP2C19 act: human CYP2C19 activators, primary screen, biochemical, luminescence | recombinant CYP2C19, luciferin-H EGE luminescence; stronger effect = higher value; 0 = fully inhibited enzyme, 1 = untreated enzyme | activation factor at 5 µM | AID 1025, 2008 | 96,000 tested, under 10 active;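 active means activation factor of at least 2 at 5 µM in the primary screen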
Each line names hits and unclear results; the compound was inactive in the other large screens. Most compounds without a hit are left out; they make up all but 28% or so of the library.

O/N=C(/CN(O)/C=C1/C=CC=N1)c1cccs1	none
CCCCNC(=O)c1ccc(S(=O)(=O)c2ccc(Cl)cc2)c(NC(C)=O)c1	none
CC(=O)Nc1ccc2nc(C3CCCCC3)[nH]c2c1	none
COc1ccc(S(=O)(=O)N(C)CC(=O)Nc2ccccc2C(F)(F)F)cc1	CYP2C19 inh 81.4
COc1ccc(Cl)cc1NC(=O)CSc1nnc(CN2CCOCC2)n1-c1ccc(Cl)cc1	none
Cc1ccc(-c2nnn(CC(=O)Nc3ccccc3-c3ccccc3)n2)c(-n2cnnn2)c1	CYP2C9 inh 52
O=C(c1ccccc1F)N1CCN(c2cccc(C(F)(F)F)c2)CC1	CYP2C9 inh 63, CYP2C19 inh 91
O=C(c1ccc2ccccc2n1)N1CCN(c2ccccc2O)CC1	CYP2C19 inh 58.5
CCOC(=O)C[n+]1c(C)ccc2c1CCC2	none (no result: CYP2C9 inh, CYP2C9 activ, CYP2C19 inh, CYP2C19 act)
O=C(NCCC1=CCCCC1)C1CCN(S(=O)(=O)c2cccc3nsnc23)CC1	none (no result: CYP2C9 inh, CYP2C9 activ, CYP2C19 inh, CYP2C19 act)
Cc1cc(C)nc(N2CCN(c3nnnn3-c3ccccc3)CC2)n1	CYP2C9 inh 85
CCCCn1cc(C(=O)c2cc(Br)ccc2O)cc(C#N)c1=O	CYP2C9 inh 59.4, CYP2C19 inh 77.9
Cc1ccc(-n2c(C)nc3c(cnn3-c3ccccc3Cl)c2=O)cc1C	CYP2C19 inh 59
N#Cc1cn(-c2ccccc2)nc1C(=O)c1ccccc1	CYP2C19 inh 50
CCOC(=O)N1CCN(S(=O)(=O)c2ccc(Br)s2)CC1	CYP2C9 inh 81, CYP2C19 inh 88
CS(=O)(=O)N(CC(=O)N1CCOCC1)Cc1ccc(Cl)cc1	CYP2C19 inh 56
COc1ccc(/C=N/NC(=O)c2nonc2C)cc1	CYP2C19 inh 79.9
Cc1nc2ccc(N)cc2c(=O)n1Cc1ccc(Cl)cc1	CYP2C9 inh 84, CYP2C19 inh 99
Cc1[nH]c2ccccc2c1CCO	none
O=C1CCC(=O)N1CN(C(=O)c1ccco1)c1ccccc1	none
Cc1nc(Sc2nnnn2-c2ccccc2)c(C#N)c(C)c1C	CYP2C19 inh 59 (no result: PTK2B oligo ant)
COc1ccc(Nc2nc(NCc3ccco3)nc(N/N=C/c3ccccc3F)n2)cc1	none (no result: CYP2C9 inh, CYP2C9 activ, CYP2C19 inh, CYP2C19 act)
Cc1ccc(N(CN2C(=O)C3CC=CCC3C2=O)C(=O)c2ccco2)cc1Cl (stereo not drawn)	CYP2C9 inh 61
CSc1ccccc1NC(=O)c1ccco1	none
CC(C)COC(=S)Nc1ccccc1	CYP2C19 inh 78
O=C(Cn1nc(C(F)(F)F)c2c1CCCC2)NC1CCCC1	none
CC(C(=O)Nc1ncc2c(n1)CC(C)(C)CC2=O)N1C(=O)c2ccccc2C1=O (stereo not drawn)	none
Clc1cccc(-c2nn3c(-c4ccncc4)nnc3s2)c1	CYP2C19 inh 54.8 (no result: PTK2B oligo ant)
Cn1nc(C(F)(F)F)c(C#N)c1N1CCN(c2cccc(C(F)(F)F)c2)CC1	none
CCOC(=O)c1c(NC(=O)C(=O)N/N=C/c2ccccc2O)sc2c1CCCCC2	none (no result: CYP2C9 inh, CYP2C9 activ, CYP2C19 inh, CYP2C19 act)
CC(NC(=O)Cc1ccsc1)c1ccc(S(N)(=O)=O)cc1 (stereo not drawn)	none
Cn1c2c(c(=O)n(C)c1=O)C(C(F)(F)F)(C(F)(F)F)N=C(c1ccc(Cl)cc1)N2	CYP2C9 inh 89, PTK2B oligo ant -3.3
O=C(CSc1ncn[nH]1)Nc1ccccc1Sc1ccccc1	CYP2C19 inh 87
CCCc1nc2c(o1)CC(CC(C)SCC)CC2=O (stereo not drawn)	CYP2C19 inh 51
O=C(Nc1ccc2c(c1)CCC2)C1CCCO1 (stereo not drawn)	none (no result: CYP2C9 inh, CYP2C9 activ, CYP2C19 inh, CYP2C19 act)
COc1ccccc1-c1cc(-c2ccc(C)cc2)nc(SCc2nnc(-c3ccccc3)o2)c1C#N	CYP2C9 inh 69

Bioassay records as filed in PubChem.
